Measurements: publication PMC7862700, “An all-to-all approach to the identification of sequence-specific readers for epigenetic DNA modifications on cytosine”

Assays:
Assay in all cases: DAPPL (digital affinity profiling via proximity ligation, sequencing); 10 mM Tris-HCl pH 7.5, 50 mM NaCl, 1 mM DTT, 4% glycerol, room temperature, 30 min; GST-TFs on glutathione beads, 16-mer random dsDNA library, 0.1% formaldehyde crosslink after washing; high values mean tight binding
[1] = target: T1, FEV (Homo sapiens, UniProt Q99581 1-238); settings: protein: recombinant; tags: N-terminal GST; dsDNA, one strand shown
T1 sequence: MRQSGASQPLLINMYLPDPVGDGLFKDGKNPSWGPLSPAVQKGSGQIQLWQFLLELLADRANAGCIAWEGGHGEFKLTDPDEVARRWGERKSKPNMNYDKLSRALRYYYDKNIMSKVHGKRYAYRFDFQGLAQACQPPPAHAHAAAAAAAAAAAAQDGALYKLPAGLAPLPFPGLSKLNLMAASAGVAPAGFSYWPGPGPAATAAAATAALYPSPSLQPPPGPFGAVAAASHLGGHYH
Procedure, shortened: (§1)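 Pools of DNA-barcoded human transcription factors, expressed in yeast as GST fusions on glutathione beads and combined with a tag-only sample, were incubated with 200 nmole of a 16-mer random double-stranded DNA library. Incubation took 30 min at room temperature in Tris/NaCl/DTT/glycerol buffer and was followed by washing, 0.1% formaldehyde crosslinking, proximity ligation (BsaI/T4 ligase, 1 h, 37 °C), PCR amplification and sequencing on an Illumina NextSeq500. Binding signal is the ratio of a hexamer's read frequency for a factor to its frequency for the tag-only sample.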

[2] = target: ETV5 (Homo sapiens, UniProt P41161 1-510); settings: protein: recombinant; tags: N-terminal GST; dsDNA, one strand shown
Chain of ETV5 (P41161 whole entry): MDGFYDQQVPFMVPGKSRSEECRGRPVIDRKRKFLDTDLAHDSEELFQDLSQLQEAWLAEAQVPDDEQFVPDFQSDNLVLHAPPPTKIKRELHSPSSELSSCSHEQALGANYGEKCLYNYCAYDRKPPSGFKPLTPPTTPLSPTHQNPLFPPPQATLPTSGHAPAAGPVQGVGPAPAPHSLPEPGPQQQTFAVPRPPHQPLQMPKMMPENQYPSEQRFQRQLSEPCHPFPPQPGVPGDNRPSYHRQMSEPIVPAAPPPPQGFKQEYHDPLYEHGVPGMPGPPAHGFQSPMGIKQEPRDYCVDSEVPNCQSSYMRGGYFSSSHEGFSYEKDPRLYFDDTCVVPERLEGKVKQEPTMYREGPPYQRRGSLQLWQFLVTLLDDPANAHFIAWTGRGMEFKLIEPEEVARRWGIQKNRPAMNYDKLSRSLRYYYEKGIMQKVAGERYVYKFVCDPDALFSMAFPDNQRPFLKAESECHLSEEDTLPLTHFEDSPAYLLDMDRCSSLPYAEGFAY
Procedure, shortened: as §1

[3] = target: HSF1 (Homo sapiens, UniProt Q00613 1-529); settings: protein: recombinant; tags: N-terminal GST; chain copies: 3; dsDNA, one strand shown
Chain of HSF1 (Q00613 whole entry): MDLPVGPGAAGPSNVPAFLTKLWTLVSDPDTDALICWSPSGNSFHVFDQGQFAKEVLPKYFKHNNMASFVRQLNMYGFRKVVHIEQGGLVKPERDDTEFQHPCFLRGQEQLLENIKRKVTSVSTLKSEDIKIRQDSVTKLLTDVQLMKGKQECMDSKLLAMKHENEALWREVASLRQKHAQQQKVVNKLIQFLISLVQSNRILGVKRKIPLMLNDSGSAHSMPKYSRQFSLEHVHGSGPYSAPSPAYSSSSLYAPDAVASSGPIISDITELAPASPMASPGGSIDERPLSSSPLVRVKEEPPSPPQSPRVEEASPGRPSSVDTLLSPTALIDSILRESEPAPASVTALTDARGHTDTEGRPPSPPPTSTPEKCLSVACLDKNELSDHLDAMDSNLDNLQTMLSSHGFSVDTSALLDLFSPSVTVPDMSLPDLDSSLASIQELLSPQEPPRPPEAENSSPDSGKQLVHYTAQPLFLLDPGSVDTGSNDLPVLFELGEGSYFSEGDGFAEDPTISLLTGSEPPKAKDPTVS
Procedure, shortened: as §1

[4] = target: T2, SPIC (Homo sapiens, UniProt Q8N5J4 1-248); settings: protein: recombinant; tags: N-terminal GST; dsDNA, one strand shown
T2 sequence: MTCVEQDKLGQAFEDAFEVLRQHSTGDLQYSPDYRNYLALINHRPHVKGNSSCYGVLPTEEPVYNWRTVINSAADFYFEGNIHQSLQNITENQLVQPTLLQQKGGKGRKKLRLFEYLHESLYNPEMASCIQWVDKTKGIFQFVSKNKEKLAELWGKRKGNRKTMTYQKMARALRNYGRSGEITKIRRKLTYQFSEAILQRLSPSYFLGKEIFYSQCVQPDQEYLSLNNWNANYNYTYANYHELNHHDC
Procedure, shortened: as §1

[5] = target: ELF4 (Homo sapiens, UniProt Q99607 1-663); settings: protein: recombinant; tags: N-terminal GST; dsDNA, one strand shown
Chain of ELF4 (Q99607 whole entry): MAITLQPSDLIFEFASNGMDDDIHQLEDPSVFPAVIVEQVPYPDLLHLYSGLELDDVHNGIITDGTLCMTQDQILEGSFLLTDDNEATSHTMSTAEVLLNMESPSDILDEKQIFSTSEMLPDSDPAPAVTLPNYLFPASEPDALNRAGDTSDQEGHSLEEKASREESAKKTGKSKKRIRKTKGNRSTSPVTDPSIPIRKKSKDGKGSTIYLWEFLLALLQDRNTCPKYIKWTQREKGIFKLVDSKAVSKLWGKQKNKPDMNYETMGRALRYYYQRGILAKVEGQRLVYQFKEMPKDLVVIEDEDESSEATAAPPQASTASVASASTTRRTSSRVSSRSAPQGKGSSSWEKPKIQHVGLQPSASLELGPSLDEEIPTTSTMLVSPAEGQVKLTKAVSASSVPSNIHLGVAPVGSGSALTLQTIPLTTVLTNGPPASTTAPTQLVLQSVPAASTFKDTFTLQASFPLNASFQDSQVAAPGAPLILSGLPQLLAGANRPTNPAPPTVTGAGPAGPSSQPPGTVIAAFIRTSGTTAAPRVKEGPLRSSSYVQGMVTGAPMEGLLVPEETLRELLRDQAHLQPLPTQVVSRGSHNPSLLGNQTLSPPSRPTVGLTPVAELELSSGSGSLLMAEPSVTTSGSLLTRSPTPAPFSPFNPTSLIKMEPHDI
Procedure, shortened: as §1

[6] = target: T3, ELK4 (Homo sapiens, UniProt P28324-2 1-405); settings: protein: recombinant; tags: N-terminal GST; dsDNA, one strand shown
T3 sequence: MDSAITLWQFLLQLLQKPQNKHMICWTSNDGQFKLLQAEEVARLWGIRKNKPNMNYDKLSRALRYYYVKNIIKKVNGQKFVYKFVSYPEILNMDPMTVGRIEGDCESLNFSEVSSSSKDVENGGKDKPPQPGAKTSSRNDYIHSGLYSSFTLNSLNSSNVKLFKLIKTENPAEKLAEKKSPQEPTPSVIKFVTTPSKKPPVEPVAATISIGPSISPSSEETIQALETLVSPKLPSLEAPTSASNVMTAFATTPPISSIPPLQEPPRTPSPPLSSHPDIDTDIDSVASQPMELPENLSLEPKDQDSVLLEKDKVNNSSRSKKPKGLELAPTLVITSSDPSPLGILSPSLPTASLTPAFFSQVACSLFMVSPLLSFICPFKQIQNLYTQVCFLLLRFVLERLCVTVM
Procedure, shortened: as §1

[7] = target: T4, ETV2 (Homo sapiens, UniProt O00321 1-342); settings: protein: recombinant; tags: N-terminal GST; dsDNA, one strand shown
T4 sequence: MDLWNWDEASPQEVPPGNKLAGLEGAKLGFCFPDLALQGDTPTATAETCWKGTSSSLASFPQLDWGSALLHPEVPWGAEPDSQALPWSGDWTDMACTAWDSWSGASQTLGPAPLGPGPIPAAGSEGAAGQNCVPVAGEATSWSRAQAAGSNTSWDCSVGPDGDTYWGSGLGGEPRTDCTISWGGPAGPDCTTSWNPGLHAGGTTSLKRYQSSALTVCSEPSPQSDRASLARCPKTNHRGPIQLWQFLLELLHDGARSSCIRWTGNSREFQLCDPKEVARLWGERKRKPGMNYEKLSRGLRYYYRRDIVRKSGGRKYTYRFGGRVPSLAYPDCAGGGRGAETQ
Procedure, shortened: as §1

[8] = target: T5, ELF3 (Homo sapiens, UniProt P78545 1-371); settings: protein: recombinant; tags: N-terminal GST; dsDNA, one strand shown
T5 sequence: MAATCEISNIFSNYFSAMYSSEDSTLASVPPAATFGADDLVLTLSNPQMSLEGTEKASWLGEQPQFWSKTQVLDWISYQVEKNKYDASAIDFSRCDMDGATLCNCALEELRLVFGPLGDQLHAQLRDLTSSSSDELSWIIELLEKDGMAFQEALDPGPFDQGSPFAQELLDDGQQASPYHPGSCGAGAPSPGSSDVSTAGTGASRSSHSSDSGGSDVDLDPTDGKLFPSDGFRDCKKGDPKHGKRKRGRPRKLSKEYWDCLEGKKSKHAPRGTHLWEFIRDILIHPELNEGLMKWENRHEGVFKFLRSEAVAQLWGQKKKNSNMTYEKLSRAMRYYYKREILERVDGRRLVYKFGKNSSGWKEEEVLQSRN
Procedure, shortened: as §1

[9] = target: CRX (Homo sapiens, UniProt O43186 1-299); settings: protein: recombinant; tags: N-terminal GST; dsDNA, one strand shown
Chain of CRX (O43186 whole entry): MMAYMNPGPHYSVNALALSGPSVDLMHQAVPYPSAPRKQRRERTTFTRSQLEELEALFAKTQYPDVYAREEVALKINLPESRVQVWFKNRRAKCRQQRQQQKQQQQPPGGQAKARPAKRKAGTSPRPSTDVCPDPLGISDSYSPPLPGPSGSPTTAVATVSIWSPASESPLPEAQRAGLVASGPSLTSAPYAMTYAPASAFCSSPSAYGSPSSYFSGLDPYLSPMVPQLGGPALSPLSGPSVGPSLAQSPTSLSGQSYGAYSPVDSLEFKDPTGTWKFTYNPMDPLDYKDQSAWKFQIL
Procedure, shortened: as §1

[10] = target: ETV1 (Homo sapiens, UniProt P50549 1-477); settings: protein: recombinant; tags: N-terminal GST; dsDNA, one strand shown
Chain of ETV1 (P50549 whole entry): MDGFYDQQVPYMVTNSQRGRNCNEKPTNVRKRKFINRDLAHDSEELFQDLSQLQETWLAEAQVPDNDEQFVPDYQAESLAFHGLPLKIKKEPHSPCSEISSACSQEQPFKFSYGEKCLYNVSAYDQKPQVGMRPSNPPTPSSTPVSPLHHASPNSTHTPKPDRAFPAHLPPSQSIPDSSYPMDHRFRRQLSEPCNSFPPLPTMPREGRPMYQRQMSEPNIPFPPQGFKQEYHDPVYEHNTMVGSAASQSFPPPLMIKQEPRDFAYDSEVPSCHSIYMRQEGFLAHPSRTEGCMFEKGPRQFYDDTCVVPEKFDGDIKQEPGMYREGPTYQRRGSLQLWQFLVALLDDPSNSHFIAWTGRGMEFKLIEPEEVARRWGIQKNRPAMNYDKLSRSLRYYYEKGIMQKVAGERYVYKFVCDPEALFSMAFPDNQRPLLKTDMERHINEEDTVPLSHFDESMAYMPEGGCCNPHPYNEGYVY
Procedure, shortened: as §1

[11] = target: T6, ERF (Homo sapiens, UniProt P50548 1-548); settings: protein: recombinant; tags: N-terminal GST; dsDNA, one strand shown
T6 sequence: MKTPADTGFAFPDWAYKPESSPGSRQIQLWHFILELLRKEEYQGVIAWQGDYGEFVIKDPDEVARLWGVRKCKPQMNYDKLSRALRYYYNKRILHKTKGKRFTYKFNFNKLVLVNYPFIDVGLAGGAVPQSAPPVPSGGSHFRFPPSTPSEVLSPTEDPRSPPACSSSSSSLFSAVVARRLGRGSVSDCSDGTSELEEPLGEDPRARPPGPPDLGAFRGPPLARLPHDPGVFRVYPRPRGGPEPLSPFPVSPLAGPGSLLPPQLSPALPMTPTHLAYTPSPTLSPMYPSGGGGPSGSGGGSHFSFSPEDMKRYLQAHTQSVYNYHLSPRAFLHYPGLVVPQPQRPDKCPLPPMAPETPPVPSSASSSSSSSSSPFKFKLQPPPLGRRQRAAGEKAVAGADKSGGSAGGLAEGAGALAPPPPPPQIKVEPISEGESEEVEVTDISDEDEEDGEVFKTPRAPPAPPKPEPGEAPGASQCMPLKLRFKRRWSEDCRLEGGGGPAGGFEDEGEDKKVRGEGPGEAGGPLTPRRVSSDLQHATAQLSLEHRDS
Procedure, shortened: as §1

[12] = target: T7, ETV3L (Homo sapiens, UniProt Q6ZN32 1-361); settings: protein: recombinant; tags: N-terminal GST; dsDNA, one strand shown
T7 sequence: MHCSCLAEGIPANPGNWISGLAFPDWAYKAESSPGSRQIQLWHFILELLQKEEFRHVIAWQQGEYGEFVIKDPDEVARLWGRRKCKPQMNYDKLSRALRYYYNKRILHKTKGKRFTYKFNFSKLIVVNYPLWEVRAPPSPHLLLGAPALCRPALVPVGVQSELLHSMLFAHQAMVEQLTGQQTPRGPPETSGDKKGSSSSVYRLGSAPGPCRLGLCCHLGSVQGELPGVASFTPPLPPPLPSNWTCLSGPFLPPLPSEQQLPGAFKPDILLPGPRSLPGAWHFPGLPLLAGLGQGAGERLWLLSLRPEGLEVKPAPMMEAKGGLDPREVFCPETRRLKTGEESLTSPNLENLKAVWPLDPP
Procedure, shortened: as §1

[13] = target: T8, ETS2 (Homo sapiens, UniProt P15036 1-469); settings: protein: recombinant; tags: N-terminal GST; dsDNA, one strand shown
T8 sequence: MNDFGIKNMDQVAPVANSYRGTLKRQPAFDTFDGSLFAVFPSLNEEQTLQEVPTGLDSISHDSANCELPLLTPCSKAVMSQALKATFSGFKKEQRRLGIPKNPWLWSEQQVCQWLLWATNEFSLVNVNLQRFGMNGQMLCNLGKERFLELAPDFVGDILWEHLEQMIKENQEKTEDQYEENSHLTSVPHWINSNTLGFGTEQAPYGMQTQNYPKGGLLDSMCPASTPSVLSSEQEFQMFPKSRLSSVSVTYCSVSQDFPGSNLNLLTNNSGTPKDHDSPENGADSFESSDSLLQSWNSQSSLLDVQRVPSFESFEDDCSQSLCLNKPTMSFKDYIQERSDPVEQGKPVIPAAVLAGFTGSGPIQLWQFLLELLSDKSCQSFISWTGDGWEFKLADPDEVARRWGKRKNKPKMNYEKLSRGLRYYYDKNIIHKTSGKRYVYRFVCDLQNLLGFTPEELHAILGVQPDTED
Procedure, shortened: as §1

[14] = target: T9, SPDEF (Homo sapiens, UniProt O95238 1-335); settings: protein: recombinant; tags: N-terminal GST; dsDNA, one strand shown
T9 sequence: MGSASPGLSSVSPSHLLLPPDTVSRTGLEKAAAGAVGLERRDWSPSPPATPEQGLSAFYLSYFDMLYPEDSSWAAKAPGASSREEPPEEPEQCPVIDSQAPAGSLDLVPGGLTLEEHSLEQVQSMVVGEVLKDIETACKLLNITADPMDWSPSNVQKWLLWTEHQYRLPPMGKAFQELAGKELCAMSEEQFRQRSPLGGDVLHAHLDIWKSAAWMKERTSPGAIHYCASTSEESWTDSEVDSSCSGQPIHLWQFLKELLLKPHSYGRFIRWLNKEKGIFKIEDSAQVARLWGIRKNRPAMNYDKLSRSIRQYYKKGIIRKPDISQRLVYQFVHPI
Procedure, shortened: as §1

[15] = target: T10, ETV7 (Homo sapiens, UniProt Q9Y603 1-341); settings: protein: recombinant; tags: N-terminal GST; dsDNA, one strand shown
T10 sequence: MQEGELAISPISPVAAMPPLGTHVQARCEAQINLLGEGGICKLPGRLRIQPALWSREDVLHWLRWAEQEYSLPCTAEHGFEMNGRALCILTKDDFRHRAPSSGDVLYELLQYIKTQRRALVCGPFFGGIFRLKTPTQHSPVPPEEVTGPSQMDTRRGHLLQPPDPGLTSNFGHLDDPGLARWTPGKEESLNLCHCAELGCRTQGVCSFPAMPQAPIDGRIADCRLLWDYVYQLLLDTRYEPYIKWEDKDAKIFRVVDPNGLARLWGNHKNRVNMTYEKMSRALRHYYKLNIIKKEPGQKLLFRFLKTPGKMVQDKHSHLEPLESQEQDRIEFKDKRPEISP
Procedure, shortened: as §1

[16] = target: T11, ELF5 (Homo sapiens, UniProt Q9UKW6-2 1-255); settings: protein: recombinant; tags: N-terminal GST; dsDNA, one strand shown
T11 sequence: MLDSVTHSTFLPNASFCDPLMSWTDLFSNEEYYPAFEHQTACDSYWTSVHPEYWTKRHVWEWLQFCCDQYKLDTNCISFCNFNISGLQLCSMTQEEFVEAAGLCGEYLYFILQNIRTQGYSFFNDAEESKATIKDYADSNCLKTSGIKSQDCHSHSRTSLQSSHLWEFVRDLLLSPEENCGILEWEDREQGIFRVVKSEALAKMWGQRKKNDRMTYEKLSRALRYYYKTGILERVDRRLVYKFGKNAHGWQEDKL
Procedure, shortened: as §1

[17] = target: T12, ETV3 (Homo sapiens, UniProt P41162-2 1-143); settings: protein: recombinant; tags: N-terminal GST; dsDNA, one strand shown
T12 sequence: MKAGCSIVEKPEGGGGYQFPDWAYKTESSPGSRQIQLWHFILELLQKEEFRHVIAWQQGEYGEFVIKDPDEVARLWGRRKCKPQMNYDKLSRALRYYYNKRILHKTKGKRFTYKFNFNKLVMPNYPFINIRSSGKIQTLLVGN
Procedure, shortened: as §1

[18] = target: ETV6 (Homo sapiens, UniProt P41212 1-452); settings: protein: recombinant; tags: N-terminal GST; dsDNA, one strand shown
Chain of ETV6 (P41212 whole entry): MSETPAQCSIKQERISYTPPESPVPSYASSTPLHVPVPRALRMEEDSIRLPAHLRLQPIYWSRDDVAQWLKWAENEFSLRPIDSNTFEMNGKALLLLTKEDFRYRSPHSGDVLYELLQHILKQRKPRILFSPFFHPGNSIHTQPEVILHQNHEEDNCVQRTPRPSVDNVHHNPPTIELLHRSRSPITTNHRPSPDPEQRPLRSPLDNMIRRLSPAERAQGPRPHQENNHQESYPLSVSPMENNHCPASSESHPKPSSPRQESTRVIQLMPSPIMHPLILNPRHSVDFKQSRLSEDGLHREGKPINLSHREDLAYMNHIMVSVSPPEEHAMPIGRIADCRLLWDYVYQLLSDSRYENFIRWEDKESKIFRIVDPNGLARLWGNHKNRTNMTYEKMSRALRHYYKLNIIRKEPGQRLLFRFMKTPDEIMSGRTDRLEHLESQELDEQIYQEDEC
Procedure, shortened: as §1

ATGCCT
binding signal [1]: 1.35 fold enrichment (6-mer frequency, TF over GST control)
binding signal [2]: 1.41 fold enrichment (6-mer frequency, TF over GST control)
binding signal [3]: 1.13 fold enrichment (6-mer frequency, TF over GST control)
binding signal [4]: 1.55 fold enrichment (6-mer frequency, TF over GST control)
binding signal [5]: 1.29 fold enrichment (6-mer frequency, TF over GST control)
binding signal [6]: 1.49 fold enrichment (6-mer frequency, TF over GST control)
binding signal [7]: 1.2 fold enrichment (6-mer frequency, TF over GST control)
binding signal [8]: 1.4 fold enrichment (6-mer frequency, TF over GST control)
binding signal [9]: 1.28 fold enrichment (6-mer frequency, TF over GST control)
binding signal [10]: 1.33 fold enrichment (6-mer frequency, TF over GST control)
binding signal [11]: 1.42 fold enrichment (6-mer frequency, TF over GST control)
binding signal [12]: 1.28 fold enrichment (6-mer frequency, TF over GST control)
binding signal [13]: 1.43 fold enrichment (6-mer frequency, TF over GST control)
binding signal [14]: 1.41 fold enrichment (6-mer frequency, TF over GST control)
binding signal [15]: 1.26 fold enrichment (6-mer frequency, TF over GST control)
binding signal [16]: 1.34 fold enrichment (6-mer frequency, TF over GST control)
binding signal [17]: 1.4 fold enrichment (6-mer frequency, TF over GST control)
binding signal [18]: 1.29 fold enrichment (6-mer frequency, TF over GST control)
